Source: ChEMBL document CHEMBL1961873, “Compounds: GSK PKIS; Assays: Nanosyn kinase panel” (2012)

Tests used:
[1] = target: Serine/threonine-protein kinase pim-2 (Homo sapiens) (UniProt Q9P1W9); details: at 1 µM;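 also: each value is a mean of the inhibition measurements against the kinase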
[2] = target: Serine/threonine-protein kinase pim-3 (Homo sapiens) (UniProt Q86V86); details: at 0.1 µM
[3] = target: Serine/threonine-protein kinase pim-3 (Homo sapiens) (UniProt Q86V86); details: at 1 µM
[4] = target: T1, MAP kinase-activated protein kinase 5 (Homo sapiens) (UniProt Q8IW41); details: at 0.1 µM
T1 sequence (whole entry): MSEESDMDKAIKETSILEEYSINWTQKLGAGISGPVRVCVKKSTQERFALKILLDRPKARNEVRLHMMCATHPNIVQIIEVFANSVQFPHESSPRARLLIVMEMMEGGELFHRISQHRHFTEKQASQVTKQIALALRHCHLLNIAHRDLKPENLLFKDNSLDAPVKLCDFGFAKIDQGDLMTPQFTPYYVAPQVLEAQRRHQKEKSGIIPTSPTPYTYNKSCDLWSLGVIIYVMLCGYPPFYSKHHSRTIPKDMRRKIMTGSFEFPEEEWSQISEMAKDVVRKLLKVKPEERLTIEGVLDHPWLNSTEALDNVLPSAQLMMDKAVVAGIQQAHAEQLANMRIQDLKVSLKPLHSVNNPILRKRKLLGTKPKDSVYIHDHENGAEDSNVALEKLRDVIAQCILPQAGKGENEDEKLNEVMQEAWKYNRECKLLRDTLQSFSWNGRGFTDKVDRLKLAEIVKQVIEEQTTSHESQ

[5] = target: T1, MAP kinase-activated protein kinase 5 (Homo sapiens); details: at 1 µM
[6] = target: Serine/threonine-protein kinase SIK1 (Homo sapiens) (UniProt P57059); details: at 0.1 µM
[7] = target: Serine/threonine-protein kinase SIK1 (Homo sapiens) (UniProt P57059); details: at 1 µM
[8] = target: Serine/threonine-protein kinase SIK2 (Homo sapiens) (UniProt Q9H0K1); details: at 0.1 µM
[9] = target: Serine/threonine-protein kinase SIK2 (Homo sapiens) (UniProt Q9H0K1); details: at 1 µM
[10] = target: T2, Serine/threonine-protein kinase TBK1 (Homo sapiens) (UniProt Q9UHD2); details: at 0.1 µM
T2 sequence (whole entry): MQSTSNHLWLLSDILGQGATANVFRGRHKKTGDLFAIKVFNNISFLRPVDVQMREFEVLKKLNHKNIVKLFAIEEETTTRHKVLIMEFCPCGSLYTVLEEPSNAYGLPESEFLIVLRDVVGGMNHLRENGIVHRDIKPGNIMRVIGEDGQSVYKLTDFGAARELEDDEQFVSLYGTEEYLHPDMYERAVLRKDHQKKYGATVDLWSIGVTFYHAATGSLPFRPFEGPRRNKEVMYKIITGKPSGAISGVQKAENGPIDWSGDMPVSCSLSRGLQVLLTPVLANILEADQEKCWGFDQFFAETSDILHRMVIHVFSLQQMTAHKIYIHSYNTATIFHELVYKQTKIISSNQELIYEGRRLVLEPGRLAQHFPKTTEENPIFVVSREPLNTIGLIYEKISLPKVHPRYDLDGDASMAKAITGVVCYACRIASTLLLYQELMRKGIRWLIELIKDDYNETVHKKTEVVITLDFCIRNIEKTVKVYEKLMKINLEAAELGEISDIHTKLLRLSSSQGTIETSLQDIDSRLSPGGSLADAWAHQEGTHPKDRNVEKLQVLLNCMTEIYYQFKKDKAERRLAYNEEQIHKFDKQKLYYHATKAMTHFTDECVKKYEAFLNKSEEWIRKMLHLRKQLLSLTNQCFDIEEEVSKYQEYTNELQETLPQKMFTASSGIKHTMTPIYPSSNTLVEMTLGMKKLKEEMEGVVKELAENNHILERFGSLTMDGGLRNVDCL

[11] = target: T2, Serine/threonine-protein kinase TBK1 (Homo sapiens); details: at 1 µM
[12] = target: T3, Testis-specific serine/threonine-protein kinase 1 (Homo sapiens) (UniProt Q9BXA7); details: at 0.1 µM
T3 sequence (whole entry): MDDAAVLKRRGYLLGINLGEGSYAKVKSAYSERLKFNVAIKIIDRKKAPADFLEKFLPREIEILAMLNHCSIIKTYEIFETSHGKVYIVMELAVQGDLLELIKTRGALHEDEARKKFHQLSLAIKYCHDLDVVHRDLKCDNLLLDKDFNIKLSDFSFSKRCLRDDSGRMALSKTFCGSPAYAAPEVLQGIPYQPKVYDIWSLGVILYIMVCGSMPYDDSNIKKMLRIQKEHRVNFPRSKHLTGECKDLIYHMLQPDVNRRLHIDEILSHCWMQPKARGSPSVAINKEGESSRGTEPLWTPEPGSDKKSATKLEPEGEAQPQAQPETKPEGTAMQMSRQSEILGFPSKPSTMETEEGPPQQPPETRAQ

[13] = target: T3, Testis-specific serine/threonine-protein kinase 1 (Homo sapiens); details: at 1 µM
[14] = target: T4, Testis-specific serine/threonine-protein kinase 2 (Homo sapiens) (UniProt Q96PF2); details: at 0.1 µM
T4 sequence (whole entry): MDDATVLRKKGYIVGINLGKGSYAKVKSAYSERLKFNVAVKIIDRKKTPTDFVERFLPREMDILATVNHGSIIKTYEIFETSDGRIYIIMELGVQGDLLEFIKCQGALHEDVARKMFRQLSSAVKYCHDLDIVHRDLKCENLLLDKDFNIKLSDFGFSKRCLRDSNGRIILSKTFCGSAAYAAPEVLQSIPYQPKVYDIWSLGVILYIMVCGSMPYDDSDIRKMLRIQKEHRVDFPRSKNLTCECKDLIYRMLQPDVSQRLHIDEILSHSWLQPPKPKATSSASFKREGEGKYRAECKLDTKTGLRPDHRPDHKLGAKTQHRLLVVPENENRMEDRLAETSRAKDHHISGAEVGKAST

[15] = target: T4, Testis-specific serine/threonine-protein kinase 2 (Homo sapiens); details: at 1 µM
[16] = target: Casein kinase I isoform alpha (Homo sapiens) (UniProt P48729); details: at 0.1 µM
[17] = target: Casein kinase I isoform alpha (Homo sapiens) (UniProt P48729); details: at 1 µM
[18] = target: Casein kinase I isoform gamma-1 (Homo sapiens) (UniProt Q9HCP0); details: at 0.1 µM
[19] = target: Casein kinase I isoform gamma-1 (Homo sapiens) (UniProt Q9HCP0); details: at 1 µM
[20] = target: Casein kinase I isoform gamma-2 (Homo sapiens) (UniProt P78368); details: at 0.1 µM;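 also: values are mean inhibition figures reported as part of the GSK PKIS dataset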
Casein kinase I isoform gamma-2 (Homo sapiens), sequence (P78368 whole entry, looked up, canonical isoform): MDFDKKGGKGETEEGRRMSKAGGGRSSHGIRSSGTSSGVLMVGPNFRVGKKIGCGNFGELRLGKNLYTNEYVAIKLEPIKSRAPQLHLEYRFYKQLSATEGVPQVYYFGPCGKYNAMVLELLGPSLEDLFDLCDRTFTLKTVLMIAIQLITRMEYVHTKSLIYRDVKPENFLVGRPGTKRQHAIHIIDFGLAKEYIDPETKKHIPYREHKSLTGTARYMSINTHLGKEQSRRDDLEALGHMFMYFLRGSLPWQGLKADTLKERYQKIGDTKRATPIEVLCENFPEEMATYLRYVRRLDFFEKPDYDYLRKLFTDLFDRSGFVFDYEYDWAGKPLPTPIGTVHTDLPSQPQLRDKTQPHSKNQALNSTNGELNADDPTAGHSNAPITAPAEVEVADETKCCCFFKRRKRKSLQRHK

Serine/threonine-protein kinase SIK2 (Homo sapiens), sequence (Q9H0K1 whole entry, looked up): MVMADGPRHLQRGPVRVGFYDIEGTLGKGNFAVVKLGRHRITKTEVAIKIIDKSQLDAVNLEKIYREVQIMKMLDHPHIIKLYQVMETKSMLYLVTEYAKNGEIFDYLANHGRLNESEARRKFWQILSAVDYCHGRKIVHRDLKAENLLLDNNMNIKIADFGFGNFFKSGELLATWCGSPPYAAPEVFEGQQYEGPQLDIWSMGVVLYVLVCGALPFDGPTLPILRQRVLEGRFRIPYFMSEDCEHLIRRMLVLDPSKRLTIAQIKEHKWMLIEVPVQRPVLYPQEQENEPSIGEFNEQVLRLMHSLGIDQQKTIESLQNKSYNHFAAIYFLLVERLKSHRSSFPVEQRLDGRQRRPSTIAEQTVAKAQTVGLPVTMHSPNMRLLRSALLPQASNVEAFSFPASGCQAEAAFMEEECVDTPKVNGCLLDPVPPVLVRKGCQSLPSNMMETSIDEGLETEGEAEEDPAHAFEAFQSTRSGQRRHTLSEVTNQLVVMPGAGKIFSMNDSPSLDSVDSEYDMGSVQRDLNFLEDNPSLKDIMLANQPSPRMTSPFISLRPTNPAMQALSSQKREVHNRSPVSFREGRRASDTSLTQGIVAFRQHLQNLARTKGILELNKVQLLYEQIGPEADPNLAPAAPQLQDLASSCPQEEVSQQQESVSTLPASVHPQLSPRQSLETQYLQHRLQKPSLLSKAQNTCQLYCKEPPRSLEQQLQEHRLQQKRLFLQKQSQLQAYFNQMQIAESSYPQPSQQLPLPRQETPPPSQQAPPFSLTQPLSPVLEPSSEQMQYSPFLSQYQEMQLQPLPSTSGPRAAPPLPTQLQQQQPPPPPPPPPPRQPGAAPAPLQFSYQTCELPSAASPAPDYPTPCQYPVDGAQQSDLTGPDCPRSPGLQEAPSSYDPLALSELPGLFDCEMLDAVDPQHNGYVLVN
Serine/threonine-protein kinase SIK1 (Homo sapiens), sequence (P57059 whole entry): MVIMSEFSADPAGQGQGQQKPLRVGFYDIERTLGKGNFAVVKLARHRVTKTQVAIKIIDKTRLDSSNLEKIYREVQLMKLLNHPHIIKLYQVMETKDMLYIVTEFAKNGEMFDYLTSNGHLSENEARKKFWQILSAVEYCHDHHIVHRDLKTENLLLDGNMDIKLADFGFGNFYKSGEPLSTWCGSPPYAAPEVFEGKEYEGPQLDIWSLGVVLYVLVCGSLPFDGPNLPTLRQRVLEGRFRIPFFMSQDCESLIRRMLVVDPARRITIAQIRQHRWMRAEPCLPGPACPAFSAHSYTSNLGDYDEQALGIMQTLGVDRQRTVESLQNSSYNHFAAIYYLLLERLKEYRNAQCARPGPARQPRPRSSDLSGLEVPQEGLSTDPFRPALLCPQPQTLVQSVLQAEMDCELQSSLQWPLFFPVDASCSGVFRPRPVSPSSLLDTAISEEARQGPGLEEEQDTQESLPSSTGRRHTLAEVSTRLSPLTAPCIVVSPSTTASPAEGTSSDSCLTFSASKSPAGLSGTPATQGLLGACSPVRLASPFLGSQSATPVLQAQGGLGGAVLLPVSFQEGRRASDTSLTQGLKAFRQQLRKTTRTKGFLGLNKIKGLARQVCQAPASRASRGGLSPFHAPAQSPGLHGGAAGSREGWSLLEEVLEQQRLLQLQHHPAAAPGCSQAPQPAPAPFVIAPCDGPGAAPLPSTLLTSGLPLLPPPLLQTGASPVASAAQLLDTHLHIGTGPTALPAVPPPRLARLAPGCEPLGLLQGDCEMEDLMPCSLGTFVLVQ
Casein kinase I isoform gamma-1 (Homo sapiens), sequence (Q9HCP0 whole entry, looked up, canonical isoform): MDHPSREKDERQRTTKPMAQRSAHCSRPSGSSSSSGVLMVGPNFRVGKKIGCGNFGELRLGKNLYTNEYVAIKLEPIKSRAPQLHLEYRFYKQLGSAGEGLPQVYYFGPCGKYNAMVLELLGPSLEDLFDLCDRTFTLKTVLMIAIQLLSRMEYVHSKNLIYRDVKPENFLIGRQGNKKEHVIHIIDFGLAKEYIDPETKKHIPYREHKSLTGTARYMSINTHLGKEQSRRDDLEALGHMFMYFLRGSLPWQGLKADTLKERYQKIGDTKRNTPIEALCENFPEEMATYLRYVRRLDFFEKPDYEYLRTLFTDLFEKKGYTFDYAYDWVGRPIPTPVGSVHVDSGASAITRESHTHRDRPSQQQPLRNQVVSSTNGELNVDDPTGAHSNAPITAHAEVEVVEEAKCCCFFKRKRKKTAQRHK
Casein kinase I isoform alpha (Homo sapiens), sequence (P48729 2-337 limits assumed): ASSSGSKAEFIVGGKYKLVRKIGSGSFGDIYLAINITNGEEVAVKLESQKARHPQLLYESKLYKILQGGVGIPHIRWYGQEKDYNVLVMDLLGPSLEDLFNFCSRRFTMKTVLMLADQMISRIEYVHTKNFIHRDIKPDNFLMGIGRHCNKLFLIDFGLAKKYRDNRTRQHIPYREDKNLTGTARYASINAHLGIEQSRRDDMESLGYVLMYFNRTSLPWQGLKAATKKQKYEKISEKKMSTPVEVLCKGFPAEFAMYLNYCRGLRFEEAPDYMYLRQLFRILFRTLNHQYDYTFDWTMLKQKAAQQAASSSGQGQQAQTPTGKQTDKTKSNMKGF
Serine/threonine-protein kinase pim-2 (Homo sapiens), sequence (Q9P1W9 whole entry, looked up): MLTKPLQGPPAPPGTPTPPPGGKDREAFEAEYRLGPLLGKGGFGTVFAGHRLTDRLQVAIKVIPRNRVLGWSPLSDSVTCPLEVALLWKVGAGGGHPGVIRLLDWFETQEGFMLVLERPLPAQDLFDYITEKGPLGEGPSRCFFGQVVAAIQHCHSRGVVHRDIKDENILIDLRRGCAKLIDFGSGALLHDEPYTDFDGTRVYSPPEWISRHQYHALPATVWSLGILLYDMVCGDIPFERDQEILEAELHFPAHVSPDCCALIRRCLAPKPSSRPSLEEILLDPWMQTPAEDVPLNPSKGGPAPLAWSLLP

| SMILES | inhibition [1] [%] | inhibition [2] [%] | inhibition [3] [%] | inhibition [4] [%] | inhibition [5] [%] | inhibition [6] [%] | inhibition [7] [%] | inhibition [8] [%] | inhibition [9] [%] | inhibition [10] [%] | inhibition [11] [%] | inhibition [12] [%] | inhibition [13] [%] | inhibition [14] [%] | inhibition [15] [%] | inhibition [16] [%] | inhibition [17] [%] | inhibition [18] [%] | inhibition [19] [%] | inhibition [20] [%] |
| --- | --- | --- | --- | --- | --- | --- | --- | --- | --- | --- | --- | --- | --- | --- | --- | --- | --- | --- | --- | --- |
| COc1cc(Nc2ncc(-c3ccccc3)o2)cc(OC)c1OC | 1.06 | 0.31 | 1.87 | -0.54 | 0.01 | 0.98 | 27.4 | 3.12 | 30.6 | 2.26 | 13.7 | 0.03 | -0.04 | -1.14 | -1.3 | -0.72 | 1.29 | -1.4 | -0.76 | -1.34 |
| NS(=O)(=O)c1ccc(N/N=C2\C(=O)Nc3ccc(C(=O)NCCCn4ccnc4)cc32)cc1 | 7.42 | 3.06 | 18.9 | 1.4 | 4.54 | 7.49 | 13.9 | 9.61 | 12.7 | 3.93 | 30.4 | 7.1 | 13.3 | 4.07 | 6.71 | 3.95 | 6.05 | 5.08 | 10.8 | 4.43 |
| Fc1ccc(-c2ncn(C3CCNCC3)c2-c2ccnc(Oc3ccc(F)c(F)c3)n2)cc1 | -3.35 | -1.04 | -0.06 | 1.47 | 1.56 | 1.72 | 7.15 | 0.78 | 8.24 | 2.13 | 5.03 | 1.98 | 3.01 | 0.64 | 1.42 | 4.09 | 15.4 | 0.31 | 2.33 | -0.65 |
| C/C(Nc1ccc(S(N)(=O)=O)cc1)=C1/C(=O)Nc2ccccc21 | 0.33 | 0.02 | 1.7 | -0.26 | 1.08 | -7.25 | -0.38 | -6.72 | -0.55 | 0.77 | 4.75 | 0.79 | 5.46 | -0.65 | 1.13 | 2.64 | 8.53 | -0.74 | 6.33 | 1.03 |
| O=C1NC(=O)C(c2cccc(Cl)c2)=C1Nc1ccc(Cl)c(C(=O)O)c1 | -0.53 | 0.54 | 0.43 | 1.73 | 2.67 | 4.05 | 5.1 | 10.7 | 4.62 | 2.24 | 5.8 | 4.88 | 4.16 | 3.03 | 4.21 | 1.07 | 2.57 | 2.32 | 1.79 | 2.25 |
| NC(=O)Cc1ccccc1Oc1nccc(-c2c(-c3ccc(F)cc3)ncn2C2CCNCC2)n1 | 0.59 | -1.38 | 0.63 | 0.43 | -0.72 | 3.93 | 4.7 | 3.81 | -3.54 | 5.2 | 4.55 | 2.65 | 1.8 | 1.16 | -0.31 | 9.09 | 12.9 | 4.95 | 10.3 | 3.59 |
| COc1ccc2cc(-c3c(-c4ccncc4)nc(-c4ccc(S(C)(=O)=O)cc4C)n3C)ccc2c1 | 4.18 | 4.87 | 3.73 | 1.38 | 2.64 | 5.28 | 9.27 | 3.7 | 10.8 | 2.5 | 5.22 | 4.54 | 6.64 | 2.43 | 3.81 | 2.38 | 4 | 3.35 | 4.23 | 2.92 |
| NS(=O)(=O)c1ccc(Nc2cc(-c3ccc(O)c(F)c3)n[nH]2)cc1 | 0.39 | -0.55 | 1.15 | -1.43 | -1.22 | -8.2 | -0.79 | -6.2 | 8.46 | -1 | 7.59 | -1.37 | -0.04 | -3.53 | -0.52 | -2.61 | 4.49 | -2 | 0.81 | -1.44 |
| COc1cc(C)c(N(C)C(=O)CN(C)C)cc1Nc1nc(Nc2cccc(F)c2C(N)=O)c2cc[nH]c2n1 | -2.78 | -0.52 | 0.76 | 0.02 | -1.14 | 3.07 | 5.4 | 4.5 | 2.04 | 1.26 | 3.23 | 3.79 | 16.4 | 1.25 | 4.87 | -0.71 | 6 | -0.75 | 11.3 | -2.38 |
| O=C(Nc1n[nH]c2cc(-c3ccccc3)ccc12)C1CC1 | 0.64 | -2.16 | -2.34 | 1.27 | 0.86 | 5.14 | 9.28 | 5.24 | 12.8 | 1.84 | 8.06 | 2.16 | 2.02 | 1.41 | 0.6 | 3.51 | 5.68 | 5.13 | 5.75 | 4.46 |
| COc1cc2ncn(-c3cc(OCc4ccccc4C(F)(F)F)c(C(C)=O)s3)c2cc1OC | 0.86 | 0.65 | -0.5 | 1.07 | 0.82 | -0.57 | 5.68 | -0.99 | 7.06 | 2.89 | 2.12 | 2.55 | 3.05 | 1.34 | 1.53 | 3.35 | 2.73 | 2.77 | 3.34 | 2.24 |
| CNC(=O)c1cncc(/C=C/c2c(C)cccc2C)c1 | -3.47 | 1.2 | 2.65 | -0.02 | -0.41 | 26.2 | 76 | 7.18 | 27.6 | 0.21 | 0.94 | 0.04 | -1.47 | -0.04 | -1.42 | 4.35 | 2.33 | -2.91 | -2.08 | -2.38 |
